In all, about 69,000 compounds went through this assay and about 8,600 (12%) showed an effect of 50% or more. For the sample, strong results were picked, then their nearest neighbours and some compounds at random.

The subject of the assay is Plasmodium berghei. Briefly: Screen against P. berghei liver stage (PbLuc), transformed with Luciferase, at 10uM. Type of assay: functional, HepG2. The settings on record: tested at 10 uM.
With `Cc1cc(NC(=O)NCC(c2ccccc2)N2CCOCC2)n(C)n1` (centres undefined), the INHIBITION stood at -2.53%. `Cc1ccc(CN2Cc3nccn3CC(CN(C)C)C2)s1` (centres undefined): the INHIBITION worked out at 64.9%. Take `O=C(NCc1cccnc1)C1=NOC2(CCCN(CCO)C2)C1` (centres undefined): the INHIBITION is 60.1%. With `Cc1nn(C)c(N(C)C)c1CNCCOc1ccc2c(c1)OCO2`, the INHIBITION is reported as -20.893%. On to `Nc1c(Cl)cnn1C1CCN(Cc2ccccc2)C1` (centres undefined), for which the INHIBITION is reported as 37.7%. Turning to `Cc1nc(CN2CCO[C@H]3[C@@H](OCc4cccnc4)CC[C@@H]32)cs1`, the INHIBITION came to 14.6%.

`O=C(O)CN(Cc1ccsc1)CC1CCCO1` (centres undefined): the INHIBITION is on record as 8.7%. As to `Cc1[nH]ncc1CCCNC(=O)N1CCCC(c2nncn2C)C1` (centres undefined), the INHIBITION is given as -29.8%. As to `CC(=O)N1Cc2ccccc2CC1C(=O)Nc1cc(C)ccn1` (centres undefined), the INHIBITION is on record as 56.5%. As to `CC(C)CC(Cc1cccc(Br)c1)C(=O)O` (centres undefined), the INHIBITION amounted to 65.4%. To `Cn1nc(C(=O)N2CCSCC2)cc1NC(=O)c1ccccc1` belongs 7.39%. The same measure for `O=c1cc2c(nn1CN1CCC(c3ccccc3)CC1)CCC2`: 33.6%; for `O=C1CC[C@@H]2[C@@H](CCN2C(=O)c2ccsc2)N1Cc1ccncc1`: 63.7%.

Consider `CC(=O)NCCc1ccc(S(=O)(=O)N(C)C(C)CC(C)C)s1` (centres undefined), for which the INHIBITION was 68.2%.

As to `COCCN1C(=O)C[C@H]2[C@H]1CCN2Cc1ccccc1`, the INHIBITION was found to be 54.4%. For the compound `Cc1ccnc(CC(C)N(C)c2cc(CCN)nc(C)n2)c1` (centres undefined), the INHIBITION came out at 45.2%. For `CN(C)C(=O)CCCn1ccc(NC(=O)NCc2cccc(F)c2)n1`, the INHIBITION worked out at 13.8%. As to `Clc1cccc(C[C@@H]2NCCC[C@@H]2Nc2cccc(Cl)c2)c1`, the INHIBITION was found to be 92.6%. For the compound `Cc1nc(C(C)C)sc1C(=O)NCCn1ccnc1`, the INHIBITION is on record as 29.8%. The same measure for `COCCC(Cc1cccc(Br)c1)C(N)=O` (centres undefined): 25.3%; for `COc1ccc(C2=NOC(C(=O)N3CCCc4ccccc43)C2)cc1` (centres undefined): -20.6%; for `CCCN1CCCN(C(=O)c2oc(C)nc2C)CC1`: 2.7%.

As for `CN(C)CCN1C(=O)CCCC12CCCN(Cc1cccs1)C2` (centres undefined), the INHIBITION is -3.58%. As for `Cc1noc(C)c1CN(C)CCC(=O)N1CCc2sccc2C1`, the INHIBITION is listed as 0.932%. Take `CCC1CCC(CNC(=O)c2c[nH]c(=O)c(Cl)c2)CC1` (centres undefined): the INHIBITION came to 4.35%. The same measure for `NS(=O)(=O)N1CCc2ccc(NC(=O)CCc3ccncc3)cc21`: 38.5%; for `CCN1CCN(c2ccc(CNC(=O)c3cc(C)on3)cn2)CC1`: 25.6%; for `O=C(COc1ccccc1)N(Cc1ccncc1)C1CC1`: 61.9%.

`CN(C)c1ncc(NS(=O)(=O)c2ccc(OC(F)(F)F)cc2)cn1`: the INHIBITION is 51.6%.

With `Cn1cccc1C(=O)NCc1cn2c(n1)CN(CC1CCOCC1)CC2`, the INHIBITION was -4.88%. The same measure for `COc1ccc(C2CCCN2Cc2cnn(C)c2)cc1` (centres undefined): 34.5%. To `Cc1ccnc(OC[C@]23COC[C@H]2CN(C(=O)Cc2ccsc2)C3)n1` belongs -39.9%; to `O=C(CN1CCN(CC(O)C2CC2)CC1)NCc1ccc(F)cc1` (centres undefined), 1.58%. To `CC(NCC(=O)N(C)C1CC1)c1ccc(S(C)(=O)=O)c(F)c1` (centres undefined) belongs 34.7%; to `O=C(c1ccncc1)N1CCc2ncnc(C3CC3)c2CC1`, 27.6%; to `Cc1cccc(N2N=C(C(=O)NC(C)CCc3ccco3)CCC2=O)c1` (centres undefined), 12.4%. Regarding `O=C(c1ccncc1F)N1CC2CC1(C(=O)N1CCCC1)C2`, the INHIBITION worked out at 58%. `Cc1ccoc1C(=O)N1C[C@@H]2COC[C@]2(COCc2cccnc2)C1`: the INHIBITION worked out at -34.7%. The same measure for `COc1cccc(CC(=O)N2CCc3ncnc(NC(C)C)c3CC2)c1`: -4.55%; for `Cc1nc(Nc2nncs2)cc(C2CNC2)n1`: 12.75%. To `Cc1ccc(N2CC3(COCCN(Cc4ccccn4)C3)OCC2=O)s1` (centres undefined) belongs 60.1%; to `Cc1occc1C(=O)N1CCC2(CC1)C(c1cnn(C)c1)CC(=O)N2C` (centres undefined), 31.3%. Turning to `Cc1csc(NC(=O)CN2CCc3c(nc(C4CC4)n3C)C2)n1`, the INHIBITION was found to be 67.4%. Take `CC(C)n1cnc2c1C(C(=O)NCCO)N(Cc1ccccc1)CC2` (centres undefined): the INHIBITION is on record as -18.4%. Regarding `Cn1cc(Cl)c(C(=O)N2CCc3nc4sccc4c(=O)n3CC2)n1`, the INHIBITION is -9.32%. In the case of `CCN1CC(C(=O)NCc2noc(Cc3ccccc3)n2)CCC1=O` (centres undefined), the INHIBITION came to 17.6%.

With `COc1cc(N2CCC(c3nccn3CCCN(C)C)CC2)nc(N)n1`, the INHIBITION is on record as -10.9%. As to `Cc1cc(C)c2c(NC(C)c3nncn3C3CCCC3)ncnc2n1` (centres undefined), the INHIBITION is 35.1%.

For the compound `Cc1cc(C)n(Cc2cccc(C(=O)N(CCC#N)CCC#N)c2)n1`, the INHIBITION is given as 56%. On to `CCC(C)N(Cc1cccnc1)Cc1ccc2c(c1)OCCO2` (centres undefined), for which the INHIBITION turned out to be 52.5%. As to `Cc1ccccc1C(N)c1ccncc1` (centres undefined), the INHIBITION is listed as -1.38%. To `CCN1CCN(C(=O)C2CCOC2)c2ccccc21` (centres undefined) belongs 48.3%. To `COc1cc(CNc2cc(-c3ccoc3C)nn2CCO)ccc1F` belongs 38.3%; to `COCCn1cc(NC(=O)NC(C)c2ccc(Cl)s2)cn1` (centres undefined), -6.04%. Consider `O=C(c1cccs1)N1CCc2ncc(Cn3cncn3)n2CC1`, for which the INHIBITION is on record as 22.9%. To `COCCCNC(=O)c1cc(-c2cnc(N(C)C)nc2)cn1CC1CC1` belongs -22.1%. To `COC(=O)CCn1ccc(=O)c2ccccc21` belongs 20.9%.

`CCc1cc(-c2nccn2-c2ccccc2CN2CCOCC2)on1`: the INHIBITION amounted to -4.51%. Consider `Cn1ncc2c1CN(Cc1ccccc1F)CC2COCC1CC1` (centres undefined), for which the INHIBITION is reported as 49.3%. The same measure for `Cc1nc2ccccn2c1CN1C[C@@H](CN2CCOCC2)[C@@H](CO)C1`: 12.8%. Take `C1CC(CO[C@@H]2CC[C@H]3[C@H]2OCCN3CC2CCOCC2)CCO1`: the INHIBITION is recorded as 7.31%. To `O=C(c1ccc(F)cc1F)N1C[C@@H]2CC[C@H]1CN(Cc1ccccc1)C2` belongs 41.5%; to `CCCS(=O)(=O)NCc1cccnc1Oc1ccc(C)nc1`, 1.93%.

On to `COC(=O)c1cccc(S(=O)(=O)NC(=O)COC2CCCC2)c1`, for which the INHIBITION was 15.5%. In the case of `Cc1c(O)cccc1C(=O)N1CCCC2(C1)C(=O)N(C)c1ccccc12` (centres undefined), the INHIBITION stood at 17.7%. To `O=C(NCc1ccc(OCC2CC2)nc1)c1c(F)cccc1F` belongs -26.8%; to `CC(C)NC(=O)N(Cc1cc(O)nc2ccccc12)C(C)C`, -10.3%. To `Cc1cc(C)n(CC2CCCN2C(=O)c2cccn3ccnc23)n1` (centres undefined) belongs 15.32%; to `Cc1ccc(S(=O)(=O)NC(=O)C2(c3ccc(F)cc3)CCC2)c(C)c1`, 20%.

(Values after ChEMBL document CHEMBL4513216, “Probing the Open Global Health Chemical Diversity Library for Multistage-Active Starting Points for Next-Generation Antimalarials” (ACS Infect Dis, 2020).)
